According to PubChem BioAssay (NCATS):
Values joined by “and” are separate entries in the source; they are usually repeats but may differ in a detail not shown here. Equal values may be shown once. Records with an inconclusive call do not appear. The source holds several records for some structures; these can differ, active in one and inactive in another. A number with no mark means an inactive call. Active and inactive are the calls of the source. Calls come from the whole dose curve; as a rule, active = well fitted inhibition curve with a large enough effect; inconclusive = small, poorly fitted or top-dose-only effect; inactive = flat fitted curve, though single readings scatter. Where a SMILES comes first, the peptide text is derived from it. Bridges are numbered along the chain shown (N, C = ends). [ ]: non-standard residue; d: D form. The star is where a group is joined. X2 = CC[C@H](C)CCCCC(=O)*; Dab = NCC[C@H](N)C(=O)O

Experiments:
[1] = Drug repurposing screens with cells derived from glioblastoma tumor samples (AID 1345199); conditions: GBM patient neurospheres viability, ATP luminescence, 48 h; note: nearly all actives have a fitted effect of over 40% in size
Outline: (§1)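 Four patient lines of CD133+ GBM neurospheres were screened at several concentrations; hits were retested in those lines plus three slower-growing GBM lines, using 48-hour treatment and ATP-based viability.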

[2] = system: astro; experiment: as above; conditions: viability, ATP luminescence, 48 h; series mostly up to 45.9 µM
Outline: as §1

[3] = at 45.9 µM (top of the series), tumour line B
[4] = at 45.9 µM (top of the series), tumour line D
[5] = at 46 µM (top of the series), tumour line A
[6] = at 46.1 µM (top of the series), tumour line C
[7] = at 20 µM (top of the series), tumour line C
[8] = at 21.2 µM (top of the series), tumour line B
[9] = at 21.2 µM (top of the series), tumour line D
[10] = at 21.3 µM (top of the series), tumour line A
% is set by controls: 0 for no effect and ±100 for the full control effect; potency is the fitted concentration of half-maximal effect.

SMILES | activity, negative = cell killing [1, 3] | activity, negative = cell killing [1, 4] | activity, negative = cell killing [1, 5] [%] | activity, negative = cell killing [1, 6] | Potency [2] | activity, negative = cell killing [1, 7] [%] | activity, negative = cell killing [1, 8] [%] | activity, negative = cell killing [1, 9] [%] | activity, negative = cell killing [1, 10] [%] | Potency ([1]; tumour line A)
O=C(Cc1cccs1)N[C@@H]1C(=O)N2C(C(=O)[O-])=C(C[n+]3ccccc3)CS[C@H]12 | -13.3% | 8.29% | -29.7 | -10.2% | inactive |  |  |  |  | 
CCN1C(=O)NC(c2ccccc2)C1=O (stereo not given) |  |  |  |  | inactive | -11.1 | -3.29 | -11.8 | -9.7 | 
CS(=O)(=O)OCC(O)C(O)COS(C)(=O)=O (stereo not given) | -10.6% | -10.3% | -29.4 | -1.32% | inactive |  |  |  |  | 
O=C1CCC(=O)N1CO | -0.626% | -0.644% | -17 | -0.827% | inactive |  |  |  |  | 
Cn1c(O)c(N=NC(N)=S)c2ccccc21 | -22.4% | -18.5% |  | -19.8% | inactive |  |  |  |  | 31.6 µM (active)
CC(C)=CCC/C(C)=C/CC/C(C)=C/CC/C=C(\C)CC/C=C(\C)CCC=C(C)C | 2.98% | -28.8% | -32.1 | -15.4% | inactive |  |  |  |  | 
CN1C(=O)C[C@@H](C(=O)N[C@@H](Cc2cnc[nH]2)C(=O)N2CCC[C@H]2C(N)=O)NC1=O | -7.31% | -5.42% | -26.4 | -16.9% | inactive |  |  |  |  | 
CCOC(=O)Oc1c(OC)cc(C(=O)O[C@@H]2C[C@@H]3CN4CCc5c([nH]c6cc(OC)ccc56)[C@H]4C[C@@H]3[C@H](C(=O)OC)[C@H]2OC)cc1OC |  |  |  |  | inactive | -3.41 | -4.13 | -4.51 |  | 5.62 µM (active)
CO[C@H]1C=CO[C@@]2(C)Oc3c(C)c(O)c4c(O)c(cc(O)c4c3C2=O)NC(=O)/C(C)=C\C=C/[C@H](C)[C@H](O)[C@@H](C)[C@@H](O)[C@@H](C)[C@H](OC(C)=O)[C@@H]1C | -13.5% | -5.36% | -17.1 | -2.25% | inactive |  |  |  |  | 
C[C@@H]1C/C=C/C=C/C=C/C=C/[C@H](O[C@@H]2O[C@H](C)[C@@H](O)[C@H](N)[C@@H]2O)C[C@@H]2O[C@](O)(C[C@@H](O)C[C@H]3O[C@@H]3/C=C/C(=O)O1)C[C@H](O)[C@H]2C(=O)O | -13.9% | -5.09% | -20.3 | -13.5% | inactive |  |  |  |  | 
Cc1c(O)c(=O)ccn1C | -9.32% | -8.06% | -29.8 | -25.3% | inactive |  |  |  |  | 
CC[C@H]1OC(=O)C[C@@H](O)[C@H](C)[C@@H](O[C@@H]2O[C@H](C)[C@@H](O[C@H]3C[C@@](C)(O)[C@@H](O)[C@H](C)O3)[C@H](N(C)C)[C@H]2O)[C@@H](CC=O)C[C@@H](C)C(=O)/C=C/C(C)=C/[C@@H]1CO[C@@H]1O[C@H](C)[C@@H](O)[C@@H](OC)[C@H]1OC | -18.4% and -8.3% | -0.155% and -17.6% | -15.7 | -3.5% and -16.4% | inactive |  |  |  |  | 
[O]=[Bi][O][Bi]=[O] | -6.82% | -2.13% | 1.51 | 0.751% | inactive |  |  |  |  | 
CCCc1nc(C(C)(C)O)c(C(=O)OCc2oc(=O)oc2C)n1Cc1ccc(-c2ccccc2-c2nn[nH]n2)cc1 | -17.3% | -13.8% | -13 | -13.1% | inactive |  |  |  |  | 
CCOC(=S)SSC(=S)OCC | -12.5% | -2.86% | -27.4 | -5.03% | inactive |  |  |  |  | 
CC[C@@H](C)[C@H](N)C(=O)O | -5.93% | -17.3% | -37.7 | -13.6% | inactive |  |  |  |  | 
CC[C@H](C)CCCCC(=O)N[C@@H](CCN)C(=O)N[C@H](C(=O)N[C@@H](CCN)C(=O)N[C@H]1CCNC(=O)[C@@H]([C@H](C)O)NC(=O)[C@H](CCN)NC(=O)[C@H](CCN)NC(=O)[C@H](CC(C)C)NC(=O)[C@@H](CC(C)C)NC(=O)[C@H](CCN)NC1=O)[C@@H](C)O (X2-[Dab]T[Dab][Dab][Dab][dL]L[Dab][Dab][dT]; lactam 4-C) |  |  |  |  | inactive | 7.06 | -0.409 | -6.08 | -17.3 | 
CC(=O)[C@@]1(O)CC[C@H]2[C@@H]3C=C(Cl)C4=CC(=O)[C@@H]5C[C@@H]5[C@]4(C)[C@H]3CC[C@@]21C | -14.4% | -9.17% | -35.1 | -13.6% | inactive |  |  |  |  | 
CCCC(CCC)C(=O)OC1C[C@H]2CC[C@@H](C1)[N+]2(C)C (stereo not given in full) | -8.76% and -2.82% | -23.5% and -24.1% |  | -20.2% | inactive |  |  |  |  | 17.8 µM (active)
O=C1NC(=O)[C@H]2[C@@H]1[C@@H]1C=C[C@H]2C1 | -11.5% | -1.45% | -23 | -6.43% | inactive |  |  |  |  | 
